One test addresses Albumin (Bos taurus) (UniProt P02769). The experiment in a line: compounds binding labelled BSA control protein – biochemical, small-molecule microarray, Alexa647 label, 635/667 nm fluorescence, artefact control for SMM control protein annotation, profiling panel (AID 1118).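 Note: score merges 667 nm emission intensity and signal-to-noise per printed compound spot.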 Particulars: BSA-A647 binding, fluorescence 635 nm, higher = more signal.
The nature of test [1]: probe aXIP binding to arrayed compounds – biochemical, NeuroSMM set, 635/667 nm fluorescence, primary screen (AID 1119).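 Note: probe is the protein aXip251-270 applied at 1 µg/mL to compound-printed slides; binding of probe to printed compounds measured as 667 nm fluorescence plus signal to noise.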 Particulars: small-molecule microarray, higher = more signal, called active from +8 up or from −8 down.
The nature of test [2]: probe aNOTCH3 binding on compound microarray – biochemical, small-molecule microarray, 635/667 nm fluorescence, primary screen (AID 1120).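 Note: probe is a biotin-tagged antibody raised against NOTCH3 rather than NOTCH3 protein; score merges spot fluorescence near 667 nm with spot signal to noise.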 Particulars: higher = more signal.
Test [3] is described as follows: probe aNOTCH2 binding on compound microarray – biochemical, small-molecule microarray, 635/667 nm fluorescence, primary screen (AID 1121).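 Note: score merges feature fluorescence read at 667 nm with its signal to noise.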 Particulars: higher = more signal.
In test [4] the target is Carbonic anhydrase 2 (Homo sapiens) (UniProt P00918). The experiment in a line: compounds binding carbonic anhydrase 2 – biochemical, small-molecule microarray, Alexa647-labelled CAII, profiling panel (AID 1122). The settings on record: CAII-A647 binding fluorescence, higher = more signal.
A short description of test [5]: COS7 lysate on small-molecule microarray, probe aHis, 635 nm (AID 1123).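 Note: z-score combines 667nm fluorescence intensity with signal-to-noise per printed compound spot.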 The settings on record: COS7 cell lysate, fluorescence, higher = more signal.
Test [6] is described as follows: probe aLAP1 signal on lysate-treated microarray – cell lysate, small-molecule microarray, COS7 lysate, primary screen (AID 1124).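 Note: lysate comes from COS7 cells expressing LAP1 and is applied at 0.3 µg/mL; score merges spot fluorescence near 667 nm with signal-to-noise over triplicate slides.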 Particulars: probe aLAP1, fluorescence, higher = more signal.
For the next test, the system named is Sam68 (KHDRBS1). Description: compounds binding KHDRBS1 protein – biochemical, small-molecule microarray, 635 nm fluorescence, primary screen (AID 1125).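 Note: score merges 667 nm channel intensity with signal to noise over triplicate slides.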 Particulars: higher = more signal.
Test [7] deals with Chordin-like protein 2 (CHRDL2). Description: compounds binding chordin-like 2 – biochemical, small-molecule microarray, 635 nm fluorescence, primary screen (AID 1126).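 Note: printed compound slides probed with Chrdl2 protein at 4 µg/mL for 1 h at 4 C; score merges 667 nm emission intensity with signal to noise over three replicate slides.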 Particulars: fluorescence 635 nm, higher = more signal.
Test [8] has as its target Concanavalin-A (Canavalia ensiformis) (UniProt P02866). Description: compounds binding concanavalin A lectin – biochemical, small-molecule microarray, Alexa647 label, 635 nm, artefact control for SMM control protein annotation, primary screen (AID 1127).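 Note: z combines 667 nm emission intensity with signal-to-noise across three replicate slides.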 The settings on record: ConA-A647 binding fluorescence, higher = more signal.
A short description of test [9]: compounds binding Alexa647 anti-His antibody – biochemical, small-molecule microarray, 635 nm fluorescence, artefact control for SMM control protein annotation, primary screen (AID 1128).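 Note: score merges feature fluorescence with signal-to-noise for each printed compound spot.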 Particulars: higher = more signal.
Test [10] has as its system Human papillomavirus type 1a E7 protein (residues 1-88). The experiment in a line: HPV1a E7 small-molecule binders, primary screen, biochemical, small-molecule microarray, residues 1-88, 635 nm (AID 1129). Particulars: small-molecule microarray binding, fluorescence 635 nm; higher = more signal.
Test [11] has as its target Focal adhesion kinase 1 (Homo sapiens) (UniProt Q05397). Description: PTK2 protein binding on printed compound slides – biochemical, small-molecule microarray, 635/667 nm fluorescence, BSA, DTT, primary screen (AID 1130).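 Note: composite of spot emission at 667 nm and signal to noise over triplicate slides.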 The settings on record: 635 nm fluorescence, higher = more signal.
The test system of test [12] is Fibrinogen (Alexa647-labelled). Description: Alexa647-fibrinogen binding to printed small molecules – biochemical, small-molecule microarray, 635/667 nm fluorescence, artefact control for SMM control-protein annotation, profiling panel (AID 1131).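 Note: z-score merges 667 nm fluorescence with per-spot signal-to-noise over triplicate slides.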 Particulars: fibrinogen-A647 binding fluorescence, higher = more signal.
Test [13] addresses Follistatin (Homo sapiens) (UniProt P19883). The experiment in a line: FST protein binding to printed compounds – biochemical, small-molecule microarray, 635/667 nm fluorescence, primary screen (AID 1132). Particulars: 635 nm fluorescence, higher = more signal.
Test [14] concerns the target Fibroblast growth factor 2 (Homo sapiens) (UniProt P09038). Description: basic fibroblast growth factor binding to printed compounds – biochemical, small-molecule microarray, 635/667 nm fluorescence, primary screen (AID 1133). Particulars: FGF2, fluorescence 635/667, higher = more signal.
Test [15] in a line: JC-1 mitochondrial potential readout, lung cancer cells – cell-based, A549, JC-1 fluorescence, basal, 24 h, 100 nL, profiling panel (AID 1138).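 Note: A549 lung adenocarcinoma cells under basal conditions with no added stimulus; test concentration not given here.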 The settings on record: higher = more signal.
A further test has as its system Lefty1. Description: Lefty1 protein binding to printed compounds – biochemical, small-molecule microarray, 635/667 nm fluorescence, primary screen (AID 1139). Particulars: fluorescence 635/667, higher = more signal.
For test [16], the system named is wheat germ agglutinin (Triticum aestivum), Alexa647-labelled. The experiment in a line: Alexa647-WGA lectin binding to printed small molecules – biochemical, small-molecule microarray, 635/667 nm fluorescence, artefact control for SMM control-protein annotation, profiling panel (AID 1140).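 Note: score merges 667 nm feature emission with signal to noise over triplicate slides.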 Particulars: WGA-A647 binding, 635 nm fluorescence, higher = more signal.
Test [17] deals with Luciferin 4-monooxygenase (Photinus pyralis) (UniProt P08659). Description: inhibition of purified Photinus pyralis luciferase – biochemical, luminescence, purified enzyme, 2006 set, primary screen (AID 1141).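 Note: cell-free assay with purified firefly luciferase at 100 ng per well in PBS; test concentration not given here.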 Particulars: purified firefly luciferase, SteadyGlo luminescence, 30 min; higher = more signal, called active from +8 up or from −8 down.

Activity calls are given as the source filed them.

Luciferin 4-monooxygenase (Photinus pyralis), sequence (P08659 whole entry, looked up): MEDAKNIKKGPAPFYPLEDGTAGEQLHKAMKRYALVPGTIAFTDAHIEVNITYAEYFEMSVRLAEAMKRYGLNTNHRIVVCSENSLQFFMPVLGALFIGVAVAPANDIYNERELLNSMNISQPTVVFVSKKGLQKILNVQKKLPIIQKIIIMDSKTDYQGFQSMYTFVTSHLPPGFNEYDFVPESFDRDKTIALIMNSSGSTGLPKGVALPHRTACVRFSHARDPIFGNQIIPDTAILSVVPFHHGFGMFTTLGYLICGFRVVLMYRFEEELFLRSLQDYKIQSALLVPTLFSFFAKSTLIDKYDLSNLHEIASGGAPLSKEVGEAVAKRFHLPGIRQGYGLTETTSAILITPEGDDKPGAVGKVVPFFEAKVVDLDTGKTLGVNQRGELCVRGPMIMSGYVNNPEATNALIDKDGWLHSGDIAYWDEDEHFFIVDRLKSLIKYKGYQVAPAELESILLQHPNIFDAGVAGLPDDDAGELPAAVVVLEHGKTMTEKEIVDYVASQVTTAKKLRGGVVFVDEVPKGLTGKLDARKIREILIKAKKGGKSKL
Focal adhesion kinase 1 (Homo sapiens), sequence (Q05397 whole entry, looked up): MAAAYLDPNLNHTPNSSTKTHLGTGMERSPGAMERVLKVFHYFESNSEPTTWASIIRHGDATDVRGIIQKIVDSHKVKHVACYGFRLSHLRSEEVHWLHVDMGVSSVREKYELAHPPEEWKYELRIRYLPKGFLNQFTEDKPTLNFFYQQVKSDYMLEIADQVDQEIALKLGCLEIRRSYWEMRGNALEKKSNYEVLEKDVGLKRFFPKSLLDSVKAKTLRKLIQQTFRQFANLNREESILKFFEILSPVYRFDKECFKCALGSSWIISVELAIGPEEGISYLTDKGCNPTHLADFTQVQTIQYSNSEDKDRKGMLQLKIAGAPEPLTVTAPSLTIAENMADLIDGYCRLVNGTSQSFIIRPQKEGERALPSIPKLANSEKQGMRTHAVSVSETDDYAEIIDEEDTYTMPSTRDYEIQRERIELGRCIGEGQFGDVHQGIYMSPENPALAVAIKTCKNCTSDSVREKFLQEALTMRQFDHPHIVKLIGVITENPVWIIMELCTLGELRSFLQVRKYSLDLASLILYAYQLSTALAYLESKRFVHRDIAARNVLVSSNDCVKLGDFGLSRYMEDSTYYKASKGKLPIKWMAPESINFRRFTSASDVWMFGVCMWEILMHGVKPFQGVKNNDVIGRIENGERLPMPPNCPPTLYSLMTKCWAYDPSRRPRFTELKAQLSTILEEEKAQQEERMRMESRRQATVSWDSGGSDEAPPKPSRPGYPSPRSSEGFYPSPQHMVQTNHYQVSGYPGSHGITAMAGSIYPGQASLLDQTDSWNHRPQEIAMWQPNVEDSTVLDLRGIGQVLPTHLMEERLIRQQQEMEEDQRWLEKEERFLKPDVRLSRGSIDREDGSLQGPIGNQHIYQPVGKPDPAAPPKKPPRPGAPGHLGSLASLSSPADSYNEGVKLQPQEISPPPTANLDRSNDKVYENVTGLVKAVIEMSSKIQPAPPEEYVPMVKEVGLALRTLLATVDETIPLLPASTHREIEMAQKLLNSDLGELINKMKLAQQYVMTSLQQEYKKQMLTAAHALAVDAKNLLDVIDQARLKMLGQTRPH
Follistatin (Homo sapiens), sequence (P19883 whole entry, looked up): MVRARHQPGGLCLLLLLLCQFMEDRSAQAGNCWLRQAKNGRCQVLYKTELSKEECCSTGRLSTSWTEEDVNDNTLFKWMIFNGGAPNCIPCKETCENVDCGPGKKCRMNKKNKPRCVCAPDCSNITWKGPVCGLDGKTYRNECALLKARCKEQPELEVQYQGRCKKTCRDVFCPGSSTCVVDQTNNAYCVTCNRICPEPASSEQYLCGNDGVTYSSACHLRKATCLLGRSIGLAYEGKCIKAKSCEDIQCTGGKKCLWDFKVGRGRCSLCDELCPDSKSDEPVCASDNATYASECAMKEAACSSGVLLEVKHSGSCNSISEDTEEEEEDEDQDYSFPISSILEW
Concanavalin-A (Canavalia ensiformis), sequence (P02866 whole entry, looked up): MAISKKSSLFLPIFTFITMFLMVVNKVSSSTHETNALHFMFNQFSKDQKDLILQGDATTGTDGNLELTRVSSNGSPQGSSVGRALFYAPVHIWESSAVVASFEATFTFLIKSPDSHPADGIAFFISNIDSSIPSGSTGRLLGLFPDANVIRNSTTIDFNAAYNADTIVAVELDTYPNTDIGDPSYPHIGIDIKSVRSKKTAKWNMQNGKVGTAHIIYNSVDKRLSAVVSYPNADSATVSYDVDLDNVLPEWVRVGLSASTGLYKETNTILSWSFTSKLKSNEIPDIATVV
Fibroblast growth factor 2 (Homo sapiens), sequence (P09038 whole entry, looked up): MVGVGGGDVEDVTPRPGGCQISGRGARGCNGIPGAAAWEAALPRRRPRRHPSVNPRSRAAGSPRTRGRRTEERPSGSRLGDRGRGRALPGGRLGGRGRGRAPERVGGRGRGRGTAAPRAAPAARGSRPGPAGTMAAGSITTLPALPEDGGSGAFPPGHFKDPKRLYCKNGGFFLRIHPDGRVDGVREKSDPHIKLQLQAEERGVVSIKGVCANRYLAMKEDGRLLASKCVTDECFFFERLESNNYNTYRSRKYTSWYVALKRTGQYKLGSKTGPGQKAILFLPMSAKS
Albumin (Bos taurus), sequence (P02769 whole entry, looked up): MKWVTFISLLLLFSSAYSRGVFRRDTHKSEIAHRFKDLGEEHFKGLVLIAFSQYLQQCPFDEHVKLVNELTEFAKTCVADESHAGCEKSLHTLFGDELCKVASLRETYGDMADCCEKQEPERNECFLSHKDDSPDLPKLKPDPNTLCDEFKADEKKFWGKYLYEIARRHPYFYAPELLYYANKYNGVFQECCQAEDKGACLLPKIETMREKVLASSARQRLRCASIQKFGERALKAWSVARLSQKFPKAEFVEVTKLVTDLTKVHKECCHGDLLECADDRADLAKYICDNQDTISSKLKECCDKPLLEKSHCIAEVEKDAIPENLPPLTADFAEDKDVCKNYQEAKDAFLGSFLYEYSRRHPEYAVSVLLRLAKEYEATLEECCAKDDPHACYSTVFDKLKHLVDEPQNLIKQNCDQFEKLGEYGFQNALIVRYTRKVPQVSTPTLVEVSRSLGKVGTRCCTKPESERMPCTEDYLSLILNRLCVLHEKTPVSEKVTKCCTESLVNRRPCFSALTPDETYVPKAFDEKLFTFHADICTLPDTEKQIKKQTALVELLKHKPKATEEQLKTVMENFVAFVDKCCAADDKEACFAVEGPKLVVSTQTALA

For `N#Cc1ccc(NN2C(C(O)c3cccc4ccccc34)C=CC3C(=O)N(c4ccccc4)C(=O)C32)cc1` (stereo not given), the composite z-score in the test with Albumin (Bos taurus) was 0.595; in test [2], 0.479; in test [3] it was 0.0687; in [4] it was 0.696; in test [5], 2.82; in test [6], 0.599. For the same compound, the composite z-score with Sam68 (KHDRBS1) was 1.31; in test [7] it was -0.0989; in test [8], 0.926; in test [9] it was 1.06; in test [10], 1.24; in test [11] it was 0.413. Further, the composite z-score in test [12] was 0.965; in test [13] it was 1.23; in test [14] it was -0.24; in the test with Lefty1, 0.279; in [16], 1.24. In addition, the composite Z-score in test [1] is 0.544 (inactive). Further, the z-score in test [15] is 1.11; in test [17] it was 0.512 (inactive).

With `COc1ccc(O[C@H]2C=C[C@@H](c3ccccc3)O[C@@H]2COC(=O)CCC(C)=NO[C@@H](C)c2cc(-c3c(C)cc(C)cc3C)no2)cc1`, the composite z-score in the test with Albumin (Bos taurus) was -0.0567; in test [2], -0.187; in test [3] it was -0.153; in [4], -0.505; in test [5], -0.451; in test [6] it was -0.522. The composite z-score in the test with Sam68 (KHDRBS1) was -0.822; in [7], -0.654; in test [8] it was -1.63; in test [9] it was -0.566; in test [10], -0.23; in [11] it was -0.174. Besides, the composite z-score in [12] is -0.223; in test [13], -1.32; in test [14], -0.848; in the test on Lefty1, -0.773; in [16] it was -0.204. Further, the composite Z-score in [1] was -0.314 (inactive). Besides, the z-score is 0.67 in test [15] and 1.21 (inactive) in test [17].

Regarding `COCCOC(=O)N1C(=O)[C@@]2(c3cc(C#Cc4ccc(OC)cc4)ccc31)[C@H](c1ccc(O)cc1)N1[C@H](c3ccccc3)[C@H](c3ccccc3)OC(=O)[C@H]1[C@@H]2C(N)=O`, the composite z-score in the test with Albumin (Bos taurus) was 0.595; in [2], 0.357; in test [3], -0.108; in test [4] it was 0.48; in [5], 1.52; in test [6], 0.364. Further, the composite z-score with Sam68 (KHDRBS1) was 1.29; in [7], 0.356; in test [8] it was 1.12; in test [9], 0.308; in [10], 1.17; in test [11], 0.126. Also, the composite z-score in test [12] turned out to be 0.972; in test [13], 1.3; in test [14] it was 0.852; in the test on Lefty1 it was 0.728; in test [16] it was 0.779. Moreover, in test [1], the composite Z-score was 0.0583 (inactive). Also, the z-score was -1.47 in test [15] and 0.556 (inactive) in [17].

`CC(C)CON=C1C[C@@H](O)[C@@H](O)[C@@H]2[C@@H]3C(=O)N(Cc4ccccc4)C(=O)[C@@H]3CC[C@@H]12`: the composite z-score with Albumin (Bos taurus) was 0.0737; in [2], -0.0679; in test [3], -0.153; in test [4], -0.111; in test [5], -0.137; in test [6], -0.0468. Also, the composite z-score in the test on Sam68 (KHDRBS1) was 0.631; in [7] it was 0.716; in test [8], -0.0393; in test [9], 0.705; in test [10], 0.633; in test [11], 0.528. Also, the composite z-score in test [12] is -0.598; in test [13], -0.163; in test [14], 0.239; in the test on Lefty1 it was 0.516; in [16], 0.0615. Also, the composite Z-score in test [1] is 0.156 (inactive). Further, the z-score in test [15] is -0.762; in [17], 1.12 (inactive).

In the case of `C=C(/C(=C/C[C@H](OC(C)=O)c1ccc(OCCO)cc1)c1cnc2ccccc2c1)C(C)C`, the composite z-score with Albumin (Bos taurus) was -0.154; in test [2], 0.0418; in [3] it was -0.146; in test [4] it was 0.885; in test [5], 0.575; in test [6], -0.315. Further, the composite z-score in the test on Sam68 (KHDRBS1) is 1.3; in [7] it was 1.2; in test [8], 1.09; in [9], 0.888; in test [10], 1.19; in test [11] it was -0.0763. Besides, the composite z-score amounted to 0.921 in test [12]; 1.45 in test [13]; 1.31 in test [14]; 1.48 in the test with Lefty1; 0.585 in test [16]. In addition, in test [1], the composite Z-score is -0.229 (inactive). For the same compound, the z-score in [15] is 0.414; in test [17], -0.477 (inactive).

These data come from PubChem BioAssay.
